# Legend:
# Experiment in all cases: DAPPL (digital affinity profiling via proximity ligation, sequencing); 10 mM Tris-HCl pH 7.5, 50 mM NaCl, 1 mM DTT, 4% glycerol, room temperature, 30 min; GST-TFs on glutathione beads, 16-mer random dsDNA library, 0.1% formaldehyde crosslink after washing; high values mean tight binding
# FLI1 = target: T1, FLI1 (Homo sapiens, UniProt Q01543 1-452); conditions: protein: recombinant; tags: N-terminal GST; dsDNA, one strand shown
# T1 sequence: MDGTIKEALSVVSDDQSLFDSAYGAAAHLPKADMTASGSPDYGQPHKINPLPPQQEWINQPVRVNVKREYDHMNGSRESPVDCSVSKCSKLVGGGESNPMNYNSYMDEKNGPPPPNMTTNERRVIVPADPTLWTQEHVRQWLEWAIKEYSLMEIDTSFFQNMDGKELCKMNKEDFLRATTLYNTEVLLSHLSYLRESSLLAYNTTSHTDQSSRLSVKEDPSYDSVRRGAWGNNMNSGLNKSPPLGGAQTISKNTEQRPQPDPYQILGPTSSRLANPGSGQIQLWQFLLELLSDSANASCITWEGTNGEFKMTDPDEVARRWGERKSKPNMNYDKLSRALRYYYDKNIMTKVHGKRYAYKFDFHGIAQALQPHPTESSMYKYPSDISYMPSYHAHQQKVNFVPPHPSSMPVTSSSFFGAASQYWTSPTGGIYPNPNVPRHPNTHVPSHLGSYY
# Outline: (§1)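 Sequencing on an Illumina NextSeq500 followed washing, crosslinking with 0.1% formaldehyde, proximity ligation (BsaI/T4 ligase, 1 h, 37 °C) and PCR amplification of pools that had been incubated for 30 min at room temperature with 200 nmole of a random double-stranded 16-mer DNA library in Tris/NaCl/DTT/glycerol buffer. Each pool held DNA-barcoded human transcription factors, expressed in yeast as GST fusions and captured on glutathione beads, plus a tag-only sample. Binding signal is a hexamer's read frequency for a factor divided by its frequency in the tag-only sample.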
# ELK1 = target: T2, ELK1 (Homo sapiens, UniProt P19419 1-428); conditions: protein: recombinant; tags: N-terminal GST; dsDNA, one strand shown
# T2 sequence: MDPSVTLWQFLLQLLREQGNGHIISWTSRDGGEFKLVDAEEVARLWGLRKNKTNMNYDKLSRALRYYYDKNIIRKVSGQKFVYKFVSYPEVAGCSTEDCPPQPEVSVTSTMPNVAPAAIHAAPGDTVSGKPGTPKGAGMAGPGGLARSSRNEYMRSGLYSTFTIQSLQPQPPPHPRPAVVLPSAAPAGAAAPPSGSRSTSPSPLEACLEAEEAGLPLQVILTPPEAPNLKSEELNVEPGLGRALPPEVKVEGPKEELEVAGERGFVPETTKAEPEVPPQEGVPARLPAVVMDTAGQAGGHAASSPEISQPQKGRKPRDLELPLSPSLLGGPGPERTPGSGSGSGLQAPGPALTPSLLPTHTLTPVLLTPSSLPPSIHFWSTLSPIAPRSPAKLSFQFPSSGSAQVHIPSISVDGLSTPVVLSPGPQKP
# Outline: as §1
# GABPA = target: T3, GABPA (Homo sapiens, UniProt Q06546 1-454); conditions: protein: recombinant; tags: N-terminal GST; dsDNA, one strand shown
# T3 sequence: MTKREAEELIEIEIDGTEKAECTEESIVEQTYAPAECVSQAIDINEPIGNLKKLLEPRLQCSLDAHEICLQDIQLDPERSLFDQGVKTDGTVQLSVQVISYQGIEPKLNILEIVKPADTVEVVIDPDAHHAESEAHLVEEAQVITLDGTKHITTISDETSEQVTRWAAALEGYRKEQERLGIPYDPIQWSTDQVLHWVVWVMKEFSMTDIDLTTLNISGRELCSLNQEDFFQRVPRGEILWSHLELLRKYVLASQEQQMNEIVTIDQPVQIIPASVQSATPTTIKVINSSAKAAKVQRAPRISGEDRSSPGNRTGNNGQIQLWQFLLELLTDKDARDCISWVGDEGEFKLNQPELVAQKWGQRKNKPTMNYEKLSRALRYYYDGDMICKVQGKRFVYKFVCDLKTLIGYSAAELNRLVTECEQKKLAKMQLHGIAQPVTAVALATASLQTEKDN
# Outline: as §1
# ERG = target: T4, ERG (Homo sapiens, UniProt P11308 1-479); conditions: protein: recombinant; tags: N-terminal GST; dsDNA, one strand shown
# T4 sequence: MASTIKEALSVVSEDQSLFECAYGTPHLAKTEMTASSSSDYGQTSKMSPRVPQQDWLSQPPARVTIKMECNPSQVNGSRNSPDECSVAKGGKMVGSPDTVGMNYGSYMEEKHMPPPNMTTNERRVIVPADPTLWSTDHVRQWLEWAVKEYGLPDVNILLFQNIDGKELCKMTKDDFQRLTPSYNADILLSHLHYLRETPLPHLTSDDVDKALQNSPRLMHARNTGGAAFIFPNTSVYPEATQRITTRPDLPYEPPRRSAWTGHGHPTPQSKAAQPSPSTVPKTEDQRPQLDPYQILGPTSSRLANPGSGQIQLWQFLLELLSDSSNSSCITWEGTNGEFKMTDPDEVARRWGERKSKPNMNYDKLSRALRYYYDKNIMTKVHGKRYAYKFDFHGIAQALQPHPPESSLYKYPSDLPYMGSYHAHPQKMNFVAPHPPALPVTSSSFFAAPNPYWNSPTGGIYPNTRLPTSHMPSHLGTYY
# Outline: as §1
# ELF1 = ELF1 (Homo sapiens, UniProt P32519 1-619); conditions: protein: recombinant; tags: N-terminal GST; dsDNA, one strand shown
# Sequence of ELF1 (P32519 whole entry): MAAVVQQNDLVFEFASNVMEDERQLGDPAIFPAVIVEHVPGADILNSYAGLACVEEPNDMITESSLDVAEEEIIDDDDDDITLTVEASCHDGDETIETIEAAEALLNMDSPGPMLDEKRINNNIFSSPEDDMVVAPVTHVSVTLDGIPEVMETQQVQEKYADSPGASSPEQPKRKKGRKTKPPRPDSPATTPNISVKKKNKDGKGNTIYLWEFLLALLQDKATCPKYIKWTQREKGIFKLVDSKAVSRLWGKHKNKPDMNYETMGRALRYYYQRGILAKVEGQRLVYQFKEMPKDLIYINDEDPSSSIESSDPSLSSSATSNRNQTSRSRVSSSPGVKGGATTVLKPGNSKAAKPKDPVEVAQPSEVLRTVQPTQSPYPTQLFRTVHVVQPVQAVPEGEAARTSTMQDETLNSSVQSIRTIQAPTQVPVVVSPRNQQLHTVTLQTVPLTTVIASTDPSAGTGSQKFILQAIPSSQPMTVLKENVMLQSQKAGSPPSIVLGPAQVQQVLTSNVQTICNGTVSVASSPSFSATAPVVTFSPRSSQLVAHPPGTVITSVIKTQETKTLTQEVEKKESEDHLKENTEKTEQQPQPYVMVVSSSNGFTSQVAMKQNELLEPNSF
# Outline: as §1
# EHF = target: T5, EHF (Homo sapiens, UniProt Q9NZC4 1-300); conditions: protein: recombinant; tags: N-terminal GST; dsDNA, one strand shown
# T5 sequence: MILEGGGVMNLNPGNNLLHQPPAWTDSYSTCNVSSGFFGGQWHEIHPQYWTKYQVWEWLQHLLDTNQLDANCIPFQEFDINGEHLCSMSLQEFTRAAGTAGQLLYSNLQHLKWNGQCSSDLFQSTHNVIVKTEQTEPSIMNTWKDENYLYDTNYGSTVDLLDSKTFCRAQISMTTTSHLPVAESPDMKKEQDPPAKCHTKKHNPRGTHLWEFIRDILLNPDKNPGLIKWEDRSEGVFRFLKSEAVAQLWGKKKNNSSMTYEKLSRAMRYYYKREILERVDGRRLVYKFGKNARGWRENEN
# Outline: as §1
# SPI1 = SPI1 (Homo sapiens, UniProt P17947 1-270); conditions: protein: recombinant; tags: N-terminal GST; dsDNA, one strand shown
# Outline: as §1
# SPIB = SPIB (Homo sapiens, UniProt Q01892 1-262); conditions: protein: recombinant; tags: N-terminal GST; dsDNA, one strand shown
# Sequence of SPIB (Q01892 whole entry): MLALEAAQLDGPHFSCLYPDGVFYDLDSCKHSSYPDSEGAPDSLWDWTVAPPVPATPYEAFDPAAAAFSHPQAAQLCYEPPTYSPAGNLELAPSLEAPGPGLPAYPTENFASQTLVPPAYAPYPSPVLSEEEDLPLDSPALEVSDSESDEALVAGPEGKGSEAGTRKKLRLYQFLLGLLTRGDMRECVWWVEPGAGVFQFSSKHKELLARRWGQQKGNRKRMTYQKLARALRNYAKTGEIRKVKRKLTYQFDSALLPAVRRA
# Outline: as §1
# ELK3 = target: T6, ELK3 (Homo sapiens, UniProt P41970 1-407); conditions: protein: recombinant; tags: N-terminal GST; dsDNA, one strand shown
# T6 sequence: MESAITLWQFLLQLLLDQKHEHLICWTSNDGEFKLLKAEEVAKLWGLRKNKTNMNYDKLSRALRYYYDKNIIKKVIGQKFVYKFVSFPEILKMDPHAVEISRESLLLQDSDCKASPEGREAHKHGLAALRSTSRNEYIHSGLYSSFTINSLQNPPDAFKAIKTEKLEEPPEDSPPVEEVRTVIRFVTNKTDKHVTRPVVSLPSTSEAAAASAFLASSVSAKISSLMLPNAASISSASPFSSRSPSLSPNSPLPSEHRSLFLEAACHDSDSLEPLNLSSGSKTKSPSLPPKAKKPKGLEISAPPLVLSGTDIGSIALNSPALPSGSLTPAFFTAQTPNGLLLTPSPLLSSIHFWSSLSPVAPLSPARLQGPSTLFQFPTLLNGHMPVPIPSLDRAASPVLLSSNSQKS
# Outline: as §1
# FEV = target: T7, FEV (Homo sapiens, UniProt Q99581 1-238); conditions: protein: recombinant; tags: N-terminal GST; dsDNA, one strand shown
# T7 sequence: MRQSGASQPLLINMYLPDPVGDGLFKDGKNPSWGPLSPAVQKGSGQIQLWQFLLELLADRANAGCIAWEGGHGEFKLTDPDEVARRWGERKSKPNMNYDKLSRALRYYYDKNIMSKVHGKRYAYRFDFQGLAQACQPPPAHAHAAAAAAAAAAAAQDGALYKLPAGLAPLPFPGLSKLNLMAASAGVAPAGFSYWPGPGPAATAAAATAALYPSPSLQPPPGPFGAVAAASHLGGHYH
# Outline: as §1
# ETV5 = ETV5 (Homo sapiens, UniProt P41161 1-510); conditions: protein: recombinant; tags: N-terminal GST; dsDNA, one strand shown
# Sequence of ETV5 (P41161 whole entry): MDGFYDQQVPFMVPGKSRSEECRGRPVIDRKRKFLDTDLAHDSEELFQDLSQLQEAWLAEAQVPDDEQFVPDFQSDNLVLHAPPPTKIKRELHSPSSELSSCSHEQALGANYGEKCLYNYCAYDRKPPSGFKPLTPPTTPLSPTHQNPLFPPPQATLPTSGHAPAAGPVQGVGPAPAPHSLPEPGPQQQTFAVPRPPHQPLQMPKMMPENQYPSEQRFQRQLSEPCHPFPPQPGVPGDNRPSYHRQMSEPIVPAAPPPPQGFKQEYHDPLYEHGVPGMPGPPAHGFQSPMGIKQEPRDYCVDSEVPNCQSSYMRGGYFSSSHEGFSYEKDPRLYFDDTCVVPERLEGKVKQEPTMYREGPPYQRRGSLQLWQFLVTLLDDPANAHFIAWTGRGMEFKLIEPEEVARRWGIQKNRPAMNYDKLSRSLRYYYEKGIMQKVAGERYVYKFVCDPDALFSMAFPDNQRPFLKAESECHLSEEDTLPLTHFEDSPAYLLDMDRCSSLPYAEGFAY
# Outline: as §1
# HSF1 = HSF1 (Homo sapiens, UniProt Q00613 1-529); conditions: protein: recombinant; tags: N-terminal GST; chain copies: 3; dsDNA, one strand shown
# Sequence of HSF1 (Q00613 whole entry): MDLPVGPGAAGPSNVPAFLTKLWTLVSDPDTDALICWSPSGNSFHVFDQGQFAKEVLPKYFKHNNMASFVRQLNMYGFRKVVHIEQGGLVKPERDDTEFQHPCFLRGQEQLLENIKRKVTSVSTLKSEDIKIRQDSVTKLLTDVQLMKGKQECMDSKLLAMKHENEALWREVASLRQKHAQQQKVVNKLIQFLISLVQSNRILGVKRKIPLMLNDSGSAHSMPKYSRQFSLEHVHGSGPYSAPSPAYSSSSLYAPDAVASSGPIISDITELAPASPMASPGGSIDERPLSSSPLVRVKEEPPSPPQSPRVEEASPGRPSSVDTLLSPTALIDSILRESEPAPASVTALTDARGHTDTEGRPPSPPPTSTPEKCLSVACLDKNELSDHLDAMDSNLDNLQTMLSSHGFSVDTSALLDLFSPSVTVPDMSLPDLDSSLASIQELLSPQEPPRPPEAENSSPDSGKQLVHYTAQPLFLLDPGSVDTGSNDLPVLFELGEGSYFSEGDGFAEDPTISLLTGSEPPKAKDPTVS
# Outline: as §1
# SPIC = target: T8, SPIC (Homo sapiens, UniProt Q8N5J4 1-248); conditions: protein: recombinant; tags: N-terminal GST; dsDNA, one strand shown
# T8 sequence: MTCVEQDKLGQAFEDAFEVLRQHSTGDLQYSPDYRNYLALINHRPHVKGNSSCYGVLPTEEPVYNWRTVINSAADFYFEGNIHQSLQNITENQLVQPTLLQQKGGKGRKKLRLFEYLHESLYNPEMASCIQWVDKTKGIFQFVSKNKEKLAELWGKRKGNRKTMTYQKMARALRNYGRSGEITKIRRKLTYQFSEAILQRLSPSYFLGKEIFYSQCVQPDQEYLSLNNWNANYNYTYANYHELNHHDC
# Outline: as §1
# ELF4 = ELF4 (Homo sapiens, UniProt Q99607 1-663); conditions: protein: recombinant; tags: N-terminal GST; dsDNA, one strand shown
# Sequence of ELF4 (Q99607 whole entry): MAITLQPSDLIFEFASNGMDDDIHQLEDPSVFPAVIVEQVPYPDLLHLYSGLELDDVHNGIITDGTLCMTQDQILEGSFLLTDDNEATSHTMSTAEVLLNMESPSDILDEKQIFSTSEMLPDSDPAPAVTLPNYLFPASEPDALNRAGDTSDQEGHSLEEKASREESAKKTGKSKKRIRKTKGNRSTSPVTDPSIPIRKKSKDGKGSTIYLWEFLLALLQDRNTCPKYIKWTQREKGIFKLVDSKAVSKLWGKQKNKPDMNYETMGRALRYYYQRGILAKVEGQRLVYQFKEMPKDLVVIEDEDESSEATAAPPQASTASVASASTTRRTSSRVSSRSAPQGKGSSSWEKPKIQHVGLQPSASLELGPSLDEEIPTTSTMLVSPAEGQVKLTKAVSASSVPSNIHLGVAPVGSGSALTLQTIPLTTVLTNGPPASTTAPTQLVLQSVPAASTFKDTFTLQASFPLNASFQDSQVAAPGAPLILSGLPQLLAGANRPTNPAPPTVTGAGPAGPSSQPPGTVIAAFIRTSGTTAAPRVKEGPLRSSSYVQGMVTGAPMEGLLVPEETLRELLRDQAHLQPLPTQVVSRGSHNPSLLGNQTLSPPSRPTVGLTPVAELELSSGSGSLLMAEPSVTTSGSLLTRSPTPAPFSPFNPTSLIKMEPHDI
# Outline: as §1
# ELK4 = target: T9, ELK4 (Homo sapiens, UniProt P28324-2 1-405); conditions: protein: recombinant; tags: N-terminal GST; dsDNA, one strand shown
# T9 sequence: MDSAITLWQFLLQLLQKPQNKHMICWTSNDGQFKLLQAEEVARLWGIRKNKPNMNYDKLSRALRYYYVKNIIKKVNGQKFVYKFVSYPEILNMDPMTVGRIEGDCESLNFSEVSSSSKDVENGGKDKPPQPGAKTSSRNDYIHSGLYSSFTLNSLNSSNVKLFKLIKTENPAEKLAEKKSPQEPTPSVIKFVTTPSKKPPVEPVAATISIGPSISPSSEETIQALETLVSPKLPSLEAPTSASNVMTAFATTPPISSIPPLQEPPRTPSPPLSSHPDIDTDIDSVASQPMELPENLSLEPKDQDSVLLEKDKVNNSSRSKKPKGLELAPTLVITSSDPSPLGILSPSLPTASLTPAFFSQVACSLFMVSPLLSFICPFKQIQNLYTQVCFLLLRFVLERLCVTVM
# Outline: as §1
# ETV2 = target: T10, ETV2 (Homo sapiens, UniProt O00321 1-342); conditions: protein: recombinant; tags: N-terminal GST; dsDNA, one strand shown
# T10 sequence: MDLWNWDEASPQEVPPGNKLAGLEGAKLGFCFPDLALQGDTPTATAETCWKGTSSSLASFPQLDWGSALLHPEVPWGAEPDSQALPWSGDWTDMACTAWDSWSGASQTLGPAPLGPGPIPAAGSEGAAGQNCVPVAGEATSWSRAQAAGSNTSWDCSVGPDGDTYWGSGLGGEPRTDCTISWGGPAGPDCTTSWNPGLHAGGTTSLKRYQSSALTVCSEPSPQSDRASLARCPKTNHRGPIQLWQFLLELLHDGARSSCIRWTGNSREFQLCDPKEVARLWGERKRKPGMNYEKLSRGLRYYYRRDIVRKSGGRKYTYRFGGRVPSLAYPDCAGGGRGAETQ
# Outline: as §1
# ELF3 = target: T11, ELF3 (Homo sapiens, UniProt P78545 1-371); conditions: protein: recombinant; tags: N-terminal GST; dsDNA, one strand shown
# T11 sequence: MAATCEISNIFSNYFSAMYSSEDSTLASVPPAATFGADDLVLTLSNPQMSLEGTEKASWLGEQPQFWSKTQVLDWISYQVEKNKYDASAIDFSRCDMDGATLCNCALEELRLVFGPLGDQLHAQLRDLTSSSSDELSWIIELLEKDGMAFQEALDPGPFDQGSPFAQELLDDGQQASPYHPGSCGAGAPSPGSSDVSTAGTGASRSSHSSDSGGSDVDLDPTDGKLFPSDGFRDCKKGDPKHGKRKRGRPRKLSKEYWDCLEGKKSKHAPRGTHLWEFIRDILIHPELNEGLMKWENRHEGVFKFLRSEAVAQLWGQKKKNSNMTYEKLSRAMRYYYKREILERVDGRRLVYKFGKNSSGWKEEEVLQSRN
# Outline: as §1
# CRX = CRX (Homo sapiens, UniProt O43186 1-299); conditions: protein: recombinant; tags: N-terminal GST; dsDNA, one strand shown
# Sequence of CRX (O43186 whole entry): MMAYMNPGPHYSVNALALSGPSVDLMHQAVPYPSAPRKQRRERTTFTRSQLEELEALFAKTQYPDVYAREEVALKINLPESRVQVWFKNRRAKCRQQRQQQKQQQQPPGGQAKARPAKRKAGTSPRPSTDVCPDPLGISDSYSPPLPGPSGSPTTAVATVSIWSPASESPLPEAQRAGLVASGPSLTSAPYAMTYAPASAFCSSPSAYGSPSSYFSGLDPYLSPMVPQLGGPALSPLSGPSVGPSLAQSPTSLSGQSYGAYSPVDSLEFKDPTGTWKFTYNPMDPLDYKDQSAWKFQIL
# Outline: as §1
# ETV1 = ETV1 (Homo sapiens, UniProt P50549 1-477); conditions: protein: recombinant; tags: N-terminal GST; dsDNA, one strand shown
# Sequence of ETV1 (P50549 whole entry): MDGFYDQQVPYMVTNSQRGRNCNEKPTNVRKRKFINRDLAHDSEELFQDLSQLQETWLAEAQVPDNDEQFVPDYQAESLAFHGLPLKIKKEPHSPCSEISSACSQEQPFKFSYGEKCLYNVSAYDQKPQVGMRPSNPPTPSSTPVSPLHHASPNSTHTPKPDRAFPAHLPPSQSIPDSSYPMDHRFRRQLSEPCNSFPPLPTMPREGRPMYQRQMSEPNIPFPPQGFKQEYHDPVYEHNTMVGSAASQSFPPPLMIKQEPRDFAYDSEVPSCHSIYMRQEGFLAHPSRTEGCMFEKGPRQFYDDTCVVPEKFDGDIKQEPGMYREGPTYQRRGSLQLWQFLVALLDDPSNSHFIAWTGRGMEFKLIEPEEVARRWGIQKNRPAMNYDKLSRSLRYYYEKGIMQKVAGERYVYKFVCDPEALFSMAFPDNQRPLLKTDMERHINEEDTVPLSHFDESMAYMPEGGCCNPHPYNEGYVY
# Outline: as §1
sequence,measurement,setting,value
TTCAAA,binding signal,FLI1,"1.23 fold enrichment (6-mer frequency, TF over GST control)"
same,binding signal,ELK1,"1.23 fold enrichment (6-mer frequency, TF over GST control)"
same,binding signal,GABPA,"1.4 fold enrichment (6-mer frequency, TF over GST control)"
same,binding signal,ERG,"1.2 fold enrichment (6-mer frequency, TF over GST control)"
same,binding signal,ELF1,"1.34 fold enrichment (6-mer frequency, TF over GST control)"
same,binding signal,EHF,"1.24 fold enrichment (6-mer frequency, TF over GST control)"
same,binding signal,SPI1,"1.26 fold enrichment (6-mer frequency, TF over GST control)"
same,binding signal,SPIB,"1.3 fold enrichment (6-mer frequency, TF over GST control)"
same,binding signal,ELK3,"1.36 fold enrichment (6-mer frequency, TF over GST control)"
same,binding signal,FEV,"1.25 fold enrichment (6-mer frequency, TF over GST control)"
same,binding signal,ETV5,"1.26 fold enrichment (6-mer frequency, TF over GST control)"
same,binding signal,HSF1,"1.25 fold enrichment (6-mer frequency, TF over GST control)"
same,binding signal,SPIC,"1.35 fold enrichment (6-mer frequency, TF over GST control)"
same,binding signal,ELF4,"1.26 fold enrichment (6-mer frequency, TF over GST control)"
same,binding signal,ELK4,"1.33 fold enrichment (6-mer frequency, TF over GST control)"
same,binding signal,ETV2,"1.34 fold enrichment (6-mer frequency, TF over GST control)"
same,binding signal,ELF3,"1.43 fold enrichment (6-mer frequency, TF over GST control)"
same,binding signal,CRX,"1.28 fold enrichment (6-mer frequency, TF over GST control)"
same,binding signal,ETV1,"1.32 fold enrichment (6-mer frequency, TF over GST control)"

# Reference: paper PMC7862700, “An all-to-all approach to the identification of sequence-specific readers for epigenetic DNA modifications on cytosine”
